Out of some 340,000 compounds screened, about 930 (0.27%) were called active. This is one part of a sample in which actives are shown more often than they occur. Unmarked numbers belong to inactive results.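 How the source made its calls: active means inhibition above the screen-wide average of all tested compounds plus 3 SD (cut at about 25% in these data); inactive means the rest.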
Target: Platelet-activating factor acetylhydrolase IB subunit alpha1 (Homo sapiens) (UniProt Q15102)
Assay: PAFAH1B3 enzyme inhibitors, primary screen, biochemical, fluorescence polarization, human (AID 492972);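 further: 0% = enzyme with DMSO only and 100% = wells lacking PAFAH1B3 protein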
Settings: recombinant PAFAH1B3, FP-rhodamine probe, at 3.39 µM, stronger effect = higher value

Platelet-activating factor acetylhydrolase IB subunit alpha1 (Homo sapiens), sequence (Q15102 whole entry, looked up): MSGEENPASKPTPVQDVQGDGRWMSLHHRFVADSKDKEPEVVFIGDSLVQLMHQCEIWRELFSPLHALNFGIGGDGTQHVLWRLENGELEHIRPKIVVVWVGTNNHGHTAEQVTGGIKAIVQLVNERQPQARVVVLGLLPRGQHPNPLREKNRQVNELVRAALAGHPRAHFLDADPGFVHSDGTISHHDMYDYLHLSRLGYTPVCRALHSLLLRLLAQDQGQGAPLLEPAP

Going from `CCC(C(=O)Nc1ccc(C(C)C)cc1)c1ccccc1` (configuration not stated) to `CSCCC(NC(=O)COc1ccccc1)C(=O)Nc1ccc(C)cc1` (configuration not stated), the inhibition rises from -2.07% to 3.02%.

First: Cc1ccc(S(=O)(=O)N2CCN(C)CC2)cc1
Second: CCNS(=O)(=O)c1ccc(CCC(=O)N2CCN(c3cc(Cl)ccc3C)CC2)cc1
The inhibition of the first is lower: 2.98% for the first, 8.42% for the second.

Compared with `CC/C(=N\NC(=O)c1c(C)nc2ccccn12)c1ccc(Cl)cc1`, `O=C(NCCc1ccccc1)Oc1ccc(Cl)cc1` is higher in inhibition: 2.04% for the first, 2.38% for the second.

First: CC(Sc1nncs1)C(=O)NCc1ccc2c(c1)OCO2 (configuration not stated)
Second: O=C(/C=C/c1ccc2c(c1)OCCO2)c1ccc(O)cc1
The inhibition of the first is higher: 4.2% for the first, -1.41% for the second.

Going from `COc1cc(CNCCN(C)C)ccc1OCc1c(F)cccc1Cl` to `COc1cc2c(C(=O)N(C)c3cc(Cl)ccc3OC)cn(C)c(=O)c2cc1OC`, the inhibition falls from 7.89% to 6.3%.

Compared with `Cc1ccc(-c2noc(CNC(=O)c3ccoc3C)n2)cc1`, `Cc1ccc(-c2cc(C(=O)NCc3cn(C)nc3C)c3cc(Br)ccc3n2)cc1` is lower in inhibition: 7.91% for the first, -4.68% for the second.

Going from `O=C(CN1C(=O)NC2(CCCCCC2)C1=O)NC1CC1` to `CC(C)C(C(=O)NC1CCCCC1)N(CC1CCCO1)C(=O)CNS(=O)(=O)c1ccc(F)cc1` (configuration not stated), the inhibition falls from 8.06% to 3.67%.

Compared with `CCCc1nc(N)nc2c1C(=O)CC(C)(C)C2`, `CCSC(C)CC1C/C(=N/O)c2c(C)noc2C1` (configuration not stated) is higher in inhibition: 3.91% for the first, 4.48% for the second.

Going from `Cc1ccc(N=C2NC(=O)/C(=C/C=C/c3ccco3)S2)cc1C` to `Cc1ccc(N2C(=O)S/C(=C/c3cn(C)c4ccccc34)C2=O)cc1`, the inhibition rises from -1.25% to 1.18%.

Compared with `CN(C)C(=O)CCc1ccc2c3c([nH]c2c1)[C@]1(C)[C@@H](C(=O)N2CCOCC2)C[C@H](CC(=O)NCCc2ccccn2)C(=O)N1CC3`, `CCOCCCN(C)C1CCN(C(=O)c2oc3ccccc3c2NC(=O)COc2cccc(C)c2)CC1` is lower in inhibition: 12.3% for the first, 7.03% for the second.

Compared with `Cn1ncc2c(Nc3cccc4ccccc34)ncnc21`, `CCC(CO)Oc1cc(NC(=O)c2cccc3ccccc23)c2ncn(C(C)C)c2c1` (configuration not stated) is lower in inhibition: -1.17% for the first, -4.73% for the second.

First: O=C(COC(=O)c1cccnc1Cl)NC12CC3CC(CC(C3)C1)C2
Second: COCCNC(=S)N1CCC(NC(=O)C23CC4CC(CC(C4)C2)C3)CC1
The inhibition of the first is higher: 16.2% for the first, 7.45% for the second.

Compared with `CN(C)[C@@H]1C(=O)C(C(N)=O)=C(O)[C@@]2(O)C(=O)C3=C(O)c4c(O)ccc(Cl)c4[C@@H](O)[C@H]3C[C@@H]12`, `O=C(Nc1nnc(-c2ccc(F)cc2)s1)c1c(F)cccc1Cl` is lower in inhibition: 11% for the first, 4.95% for the second.

Compared with `COc1ccc(N(CC(=O)NCC2CCCO2)C(=O)CCC(=O)Nc2nccs2)c(OC)c1` (configuration not stated), `O=C(CCCC(=O)N(CC(=O)NC1CCCC1)Cc1ccccc1Cl)Nc1ccccn1` is higher in inhibition: 2.48% for the first, 7.22% for the second.

Going from `O=C(Nc1nccs1)C1CCN(S(=O)(=O)c2ccc(Cl)c(C(F)(F)F)c2)CC1` to `O=C(Nc1nnc(-c2ccccc2)o1)c1cccc(S(=O)(=O)N2CCOCC2)c1`, the inhibition falls from 7.86% to 4.84%.

First: O=C(NCc1ccccc1)C(c1cccnc1)N(C(=O)c1csnn1)c1ccc(F)cc1 (configuration not stated)
Second: COc1ccccc1C(=O)c1ccccc1C(=O)c1ccccc1
The inhibition of the first is lower: 4.83% for the first, 8.6% for the second.

Compared with `CCN1C(=O)[C@H]2[C@@H](c3ccc(SC4CCCCC4)c(OC)c3)N[C@@](Cc3ccccc3)(C(=O)OC)[C@H]2C1=O`, `COc1ccc(C(C)=O)cc1COC(=O)Cn1cnc2ccccc2c1=O` is higher in inhibition: -5.41% for the first, 6.33% for the second.

Going from `CC1=Nn2c(nnc2-c2ccccc2)SC1` to `COc1ccccc1-c1nnc2n1N=C(c1ccc(OC(F)F)c(OCC3CC3)c1)CS2`, the inhibition falls from 6.68% to -0.82%.

Compared with `Cc1nnc(SCCCn2c(N3CCCCC3)nc3c2c(=O)[nH]c(=O)n3C)s1`, `CN(N)c1nc(N2CCCC2)nc(N2CCCC2)n1` is lower in inhibition: 5.57% for the first, -3.46% for the second.

Going from `COc1ccc(C)cc1S(=O)(=O)N(CC(=O)Nc1cccc([N+](=O)[O-])c1)c1ccc(C)cc1` to `COc1ccc([N+](=O)[O-])cc1NCC(=O)c1ccc(C)cc1`, the inhibition rises from -21.3% to 8.91%.

Going from `COc1ccc(C(=O)NC(=S)N2CCCCC2c2cccnc2)cc1OC` (configuration not stated) to `Cc1ccc(NC(=O)COc2ccc(/C=N\NC(=O)c3cccnc3)cc2)cc1C`, the inhibition falls from -1.07% to -9.46%.

Compared with `Cc1c(-c2ccccc2)n[nH]c1C(=O)N=Nc1c(O)[nH]c2ccccc12`, `CC(c1ccco1)N(C(=O)COc1ccccc1[N+](=O)[O-])c1ccccn1` (configuration not stated) is higher in inhibition: -61.7% for the first, 10.8% for the second.

First: S=C(NCCCc1ccccc1)Nc1ccc(Br)cc1
Second: COc1ccc(NC(=O)CCCC(=O)c2ccccc2)cc1
The inhibition of the first is higher: 7.28% for the first, -0.24% for the second.

First: C/C=N/N(c1ccccc1)c1ccccc1
Second: OC(c1ccccc1)C(CN1CCOCC1)c1ccccc1 (configuration not stated)
The inhibition of the first is lower: 0.33% for the first, 0.69% for the second.

First: N#CC(Cc1cc2ccccc2n1S(=O)(=O)c1ccccc1)OCc1ccccc1 (configuration not stated)
Second: c1ccc(CC2CCN(c3nc4ccccc4n4cnnc34)CC2)cc1
The inhibition of the first is higher: 4.5% for the first, -2.84% for the second.

Going from `CCCc1ccc(OCC(O)CN2CCN(C(=O)OCC)CC2)cc1` (configuration not stated) to `O=C(O)c1ccc(OCC2CCCO2)cc1` (configuration not stated), the inhibition rises from -2.88% to 10.9%.

Going from `COC(=O)CNC(=O)C(CCSC)NC(C)=O` (configuration not stated) to `CC(C)(C)NC(=O)NC(=O)CN1CCC(Cc2ccccc2)CC1`, the inhibition rises from -4.04% to 0.05%.

First: CCC(CO)Oc1cc(NC(=O)c2cccc(F)c2)c2ncn(C(C)C)c2c1 (configuration not stated)
Second: O=C(Nc1cccc2c1CCCC2)c1ccc(F)cc1
The inhibition of the first is lower: -2.61% for the first, 7.49% for the second.

Going from `COc1ccccc1C(=O)N(Cc1ccc(C)o1)C1CCS(=O)(=O)C1` (configuration not stated) to `CN(C1CCS(=O)(=O)C1)S(=O)(=O)c1ccc2ccccc2c1` (configuration not stated), the inhibition falls from 4.66% to 3.01%.

Compared with `COc1ccccc1NS(=O)(=O)N(C)C`, `COc1ccc(NC(=O)C(Br)C(C)C)cc1` (configuration not stated) is higher in inhibition: -5.67% for the first, 3.86% for the second.

Going from `COc1ccc(CN(Cc2ccco2)S(=O)(=O)c2ccc(S(=O)(=O)N3CCCC3)cc2)cc1` to `COc1ccc(N2CCN(C(=O)CN3C(=O)COc4ccccc43)CC2)cc1`, the inhibition falls from 4.29% to 3.49%.

Going from `CC(=O)OC1CCC2(C)C(=CCC3C4CC(=O)N(O)C(=O)C4(C)CCC32)C1` (configuration not stated) to `COc1ccc(N2CCN(C(=O)C3CCN(C(=O)c4ccccc4Cl)CC3)CC2)cc1`, the inhibition falls from 1.29% to -0.01%.

Going from `O=C(O)/C=C/c1ccc(OCCCF)cc1` to `COc1ccc(C2=NS(=O)(=O)N(C)C(C(=O)N(C)Cc3ccccc3)=C2)cc1`, the inhibition falls from 9.5% to 9.43%.

Compared with `CCNC(=O)NNC(=O)C1CC(c2cccs2)=NO1` (configuration not stated), `CC(NCC(=O)Nc1ccccc1C(=O)NC1CC1)c1ccccc1Cl` (configuration not stated) is lower in inhibition: 14.9% for the first, 3.15% for the second.

First: NC(=O)[C@H]1CC2(CC(c3cccc(NC(=O)[C@H]4CCC(=O)N4)c3)=NO2)CN1C(=O)c1ccccc1C(=O)c1ccccc1 (some centres not stated)
Second: O=c1[nH]cccc1-c1nc2ccccc2n1Cc1ccc(Cl)cc1
The inhibition of the first is lower: -3.78% for the first, 6.48% for the second.

First: COC(=O)CCSc1cc([N+](=O)[O-])cc2c1c(C1OCCS1)nn2-c1ccccc1 (configuration not stated)
Second: Cc1cc(C)n(C(=O)CCNC(=O)c2ccccc2Cl)n1
The inhibition of the first is higher: -0.28% for the first, -1.83% for the second.

Going from `O/N=C1\CC2(Cc3nonc31)OCCO2` to `O=P(c1ccc2c(c1)OCCO2)(N1CCOCC1)N1CCOCC1`, the inhibition rises from 2.79% to 6.13%.

Going from `Clc1ccc(C=NC23CN4CN(CN(C4)C2)C3)cc1` to `CC(C)CN1CC(C)C(=O)N(c2ccccc2)C1=S` (configuration not stated), the inhibition falls from 0.87% to 0.15%.

Compared with `CC(C)C(=O)Nc1oc(-c2ccccc2)cc1C#N`, `O=C(NNc1ccccc1Cl)C(O)(c1cccc(C(F)(F)F)c1)c1cccc(C(F)(F)F)c1` is higher in inhibition: 1.75% for the first, 8.34% for the second.

Going from `COCCNC(=S)Nc1cc(S(=O)(=O)N2CCOCC2)ccc1N1CCCCC1` to `O=C(NN=C1CCC(=NNC(=O)c2cccnc2)CC1)c1cccnc1`, the inhibition rises from 7.35% to 8.42%.

For `Cc1cccc(N=C2NC(=O)/C(=C/c3cn(C)c4ccccc34)S2)c1`, the inhibition was 31.3% (active).
`C=C1c2c(Cl)ccc(O)c2C(O)=C2C(=O)[C@]3(O)C(O)=C(C(N)=O)C(=O)[C@@H](N(C)C)[C@@H]3[C@@H](O)C12` (some centres not stated) was tested, and the inhibition was 32.6% (active).
In the case of `c1coc(-c2nc3nc4ccccc4n3nc2-c2ccco2)c1`, the inhibition is reported as 41.5% (active).
`COc1ccc(C2=Nn3c(nnc3-c3ccccc3OC)SC2)cc1OC1CCCC1` was tested, and the inhibition was 38.3% (active).
`CCN(CC)CCCC(C)n1c2nc(=O)[nH]c(=O)c-2nc2cc(Cl)ccc21` (configuration not stated) was tested, and the inhibition was 57.6% (active).
With `CC(C)n1cnc2c(NCc3ccccc3)cc(OCC3CCN(C)CC3)cc21` the inhibition was 49.8% (active).
`O=C(/C=C(O)/C=C/c1ccc(O)cc1)/C=C/c1ccc(O)cc1` was tested, and the inhibition was 36.6% (active).
`COc1ccc(NC(=O)ON=C2c3ccccc3-c3ccccc32)cc1` was tested, and the inhibition was 31.6% (active).
`ON=C1/C(=N\O)CC2(C/C1=N/O)OCCO2` was tested, and the inhibition was 32.1% (active).
`CN1C(c2ccc(F)cc2)=CS/C1=C(/C#N)c1nnc2n1-c1ccccc1SC2` was tested, and the inhibition was 25.7% (active).
For `COc1cccc2c1C(=O)c1c(O)c3c(c(O)c1C2=O)CC(O)(C(C)=NNC(=O)c1ccc(Cl)c(Cl)c1)CC3OC1CC(N)C(O)C(C)O1` (configuration not stated), the inhibition was 44.5% (active).
With `O=C(N/N=C/c1sc(N2CCCCC2)nc1-c1cccs1)c1cccnc1` the inhibition was 26.1% (active).

Reference: PubChem BioAssay AID492972 (The Scripps Research Institute Molecular Screening Center, 2010)
